# Assay results taken from PubChem BioAssay (EPA / NIEHS).
# Activity calls are given as the source filed them. The calls were made as follows: active = hit-call score of the fitted dose curve at least 0.9, where 1 is the maximum; inactive = score below 0.9.
# Read-out: Cyclin D1 (CCND1), CCND1 (gene 595)
# Test: LTEA_HepaRG_CCND1: Life Technologies and Expression Analysis (LTEA) Assay for Cyclin D1 (CCND1) using HepaRG (AID 2283451);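 as to AC50: differentiated human HepaRG liver cells in serum-free induction medium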
# Conditions: mRNA level, 48 h; actives raise or lower the signal
# Procedure, shortened: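 Differentiated HepaRG cells exposed 48 h in serum-free induction medium to eight half-log concentrations from 100 uM top, 0.5% DMSO, duplicates. CCND1 mRNA measured by Fluidigm TaqMan qRT-PCR, normalised to ACTB, GAPDH, POLR2A; bidirectional fit.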
SMILES,outcome,AC50
CCCCCCCCO,inactive,
CC(=O)c1ccc2c(c1)[C@H](NC(=O)c1ccc(F)cc1)[C@@H](O)C(C)(C)O2,inactive,
CC1(C)C(=O)N(Br)C(=O)N1Br,inactive,
CCNc1ccccc1,inactive,
COc1ccc(/C=C/S(=O)(=O)NC(=O)c2ccc(C)cc2Cl)cc1,inactive,
CC(C)CCO,inactive,
O=C(O)CCN(C1(C(=O)NO)CCCC1)S(=O)(=O)c1ccc(Oc2ccc(F)cc2)cc1,inactive,
C=CC(=C)CCC=C(C)C,inactive,
CC(O)CN(CCN(CC(C)O)CC(C)O)CC(C)O (centres undefined),,12.5 µM (active)
CCCN(C1CCN(C(=O)C2CCNCC2)CC1)[C@@H]1CCc2ccc(OC)cc2C1,,50 µM (active)
CCc1cc(SCc2sc(-c3ccc(C(F)(F)F)cc3)nc2CN2CCN(c3ccc(OC)cc3)CC2)ccc1OCC(=O)O,,93.4 µM (active)
CCOc1cccc(-n2cc(C(=O)N3CCN(c4cc(C(=O)O)c5ccccc5c4)CC3)nc2-c2ccc(C)cc2)c1,,82.4 µM (active)
O=C(O)CC(O)C(=O)O (centres undefined),inactive,
O=C(O)c1cc(N=Nc2ccc(S(=O)(=O)Nc3ccccn3)cc2)ccc1O,inactive,
C[C@](N)(Cc1ccc(O)c(O)c1)C(=O)O,inactive,
On1ccccc1=S,inactive,
Cn1c(=O)c2c(ncn2C)n(C)c1=O,inactive,
O=C(OC[C@H]1O[C@@H](OC(=O)c2cc(O)c(O)c(OC(=O)c3cc(O)c(O)c(O)c3)c2)[C@H](OC(=O)c2cc(O)c(O)c(OC(=O)c3cc(O)c(O)c(O)c3)c2)[C@@H](OC(=O)c2cc(O)c(O)c(OC(=O)c3cc(O)c(O)c(O)c3)c2)[C@@H]1OC(=O)c1cc(O)c(O)c(OC(=O)c2cc(O)c(O)c(O)c2)c1)c1cc(O)c(O)c(OC(=O)c2cc(O)c(O)c(O)c2)c1,inactive,
CCCCCCc1ccc(O)cc1O,inactive,
Nc1nc2ncc(CNc3ccc(C(=O)N[C@@H](CCC(=O)O)C(=O)O)cc3)nc2c(=O)[nH]1,inactive,
CC(C)CC(C)(O)C#CC(C)(O)CC(C)C (centres undefined),inactive,
CCOC(=O)COc1ccc2c(c1)CC(NCC(O)c1cccc(Cl)c1)CC2 (centres undefined),inactive,
CC1=CC(=O)CC(C)(C)C1,inactive,
CC[C@H]1OC(=O)[C@H](C)[C@@H](O[C@H]2C[C@@](C)(OC)[C@@H](O)[C@H](C)O2)[C@H](C)[C@@H](O[C@@H]2O[C@H](C)C[C@H](N(C)C)[C@H]2O)[C@](C)(O)C[C@@H](C)C(=O)[C@H](C)[C@@H](O)[C@]1(C)O,inactive,
CCOC(=O)c1ccc(C2CCC(NC[C@H](O)COc3ccc(O)c(NS(C)(=O)=O)c3)CC2)cc1 (some centres undefined),inactive,
Cc1ccc(C)c(O)c1,inactive,
COc1ccc2sc(C(=O)Nc3nnn[nH]3)c(OC(C)C)c2c1,,13.1 µM (active)
CCOCCO,inactive,
CC(=O)OC[C@H]1O[C@@](COC(C)=O)(O[C@H]2O[C@H](COC(C)=O)[C@@H](OC(C)=O)[C@H](OC(C)=O)[C@H]2OC(C)=O)[C@@H](OC(C)=O)[C@@H]1OC(C)=O,inactive,
